According to the supplement of paper PMC10849652:
Of roughly 8,800 targets only a part is listed; those with a hit were picked by preference. About 0.5% of all pairs of compound and target were hits. Unmarked numbers belong to inactive results.

Columns and labels:
Test in all cases: log2 fold change, soluble protein after heating vs DMSO (PISA); higher = thermal stabilisation; K562 lysate, 10 uM; active = over 0.2 and 3.5 SD of the protein, either way, in both replicates (recomputed)
nilotinib = compound: Cc1cn(-c2cc(NC(=O)c3ccc(C)c(Nc4nccc(-c5cccnc5)n4)c3)cc(C(F)(F)F)c2)cn1 [nilotinib]
Method in brief: (§1)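 The values are log-two fold changes in thermal stability compared with solvent controls and come from duplicates. They were obtained by TMTpro 16plex LC-MS/MS, with channel sums equalised, on the supernatant after 21,000xg for 90 min. That supernatant came from crude K562 extract at 1 mg/mL protein treated with 10 μM compound for 30 min, heated for 3 min across 48°C-58°C, pooled and brought to 0.5% NP-40 at 4°C.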

[1] = compound: Cc1nc(Nc2n[nH]c3c2CN(C(=O)N[C@H](CN(C)C)c2ccccc2)C3(C)C)c2sccc2n1
Method in brief: as §1

dasatinib = compound: Cc1nc(Nc2ncc(C(=O)Nc3c(C)cccc3Cl)s2)cc(N2CCN(CCO)CC2)n1 [dasatinib]
Method in brief: as §1

[2] = compound: Cc1ncc(-c2ccnc(Nc3ccc(S(C)(=O)=O)cc3)n2)n1C(C)C
Method in brief: as §1

[3] = compound: Cn1cc(-c2ccc3c(c2)CCN3C(=O)Cc2cccc(C(F)(F)F)c2)c2c(N)ncnc21
Method in brief: as §1

quisinostat = compound: Cn1cc(CNCC2CCN(c3ncc(C(=O)NO)cn3)CC2)c2ccccc21 [quisinostat]
Method in brief: as §1

tipifarnib = compound: Cn1cncc1[C@@](N)(c1ccc(Cl)cc1)c1ccc2c(c1)c(-c1cccc(Cl)c1)cc(=O)n2C [tipifarnib]
Method in brief: as §1

[4] = compound: NC(=O)Nc1cc(-c2cccc(F)c2)sc1C(=O)N[C@H]1CCCNC1
Method in brief: as §1

[5] = compound: NC(=O)c1cnc(N[C@@H]2CCCC[C@@H]2N)nc1Nc1cccc(-n2nccn2)c1
Method in brief: as §1

[6] = compound: NC1(c2ccc(-c3nc4ccn5c(=O)[nH]nc5c4cc3-c3ccccc3)cc2)CCC1
Method in brief: as §1

[7] = compound: NCC(=O)Nc1ccc(-n2nc(C(F)(F)F)cc2-c2ccc3c(ccc4ccccc43)c2)cc1
Method in brief: as §1

vorinostat = compound: O=C(CCCCCCC(=O)Nc1ccccc1)NO [vorinostat]
Method in brief: as §1

silmitasertib = compound: O=C(O)c1ccc2c(c1)nc(Nc1cccc(Cl)c1)c1ccncc12 [silmitasertib]
Method in brief: as §1

[8] = compound: O=C1NC(=O)C(c2cnc3ccccn23)=C1c1cn2c3c(cc(F)cc13)CN(C(=O)N1CCCCC1)CC2
Method in brief: as §1

entospletinib = compound: c1cn2cc(-c3ccc4cn[nH]c4c3)nc(Nc3ccc(N4CCOCC4)cc3)c2n1 [entospletinib]
Method in brief: as §1

LAP3 (UniProt P28838)
log2 fold change (nilotinib): 0.045 | log2 fold change [1]: -0.006 | log2 fold change (dasatinib): -0.047 | log2 fold change [2]: 0.016 | log2 fold change [3]: -0.123 | log2 fold change (quisinostat): -0.192 | log2 fold change (tipifarnib): -0.008 | log2 fold change [4]: 0.049 | log2 fold change [5]: 0.009 | log2 fold change [6]: -0.137 | log2 fold change [7]: 0.048 | log2 fold change (vorinostat): 0.082 | log2 fold change (silmitasertib): -0.104 | log2 fold change [8]: 0.104 | log2 fold change (entospletinib): -0.008

LIG4 (UniProt P49917)
Chain of UniProt P49917 (P49917 whole entry, looked up): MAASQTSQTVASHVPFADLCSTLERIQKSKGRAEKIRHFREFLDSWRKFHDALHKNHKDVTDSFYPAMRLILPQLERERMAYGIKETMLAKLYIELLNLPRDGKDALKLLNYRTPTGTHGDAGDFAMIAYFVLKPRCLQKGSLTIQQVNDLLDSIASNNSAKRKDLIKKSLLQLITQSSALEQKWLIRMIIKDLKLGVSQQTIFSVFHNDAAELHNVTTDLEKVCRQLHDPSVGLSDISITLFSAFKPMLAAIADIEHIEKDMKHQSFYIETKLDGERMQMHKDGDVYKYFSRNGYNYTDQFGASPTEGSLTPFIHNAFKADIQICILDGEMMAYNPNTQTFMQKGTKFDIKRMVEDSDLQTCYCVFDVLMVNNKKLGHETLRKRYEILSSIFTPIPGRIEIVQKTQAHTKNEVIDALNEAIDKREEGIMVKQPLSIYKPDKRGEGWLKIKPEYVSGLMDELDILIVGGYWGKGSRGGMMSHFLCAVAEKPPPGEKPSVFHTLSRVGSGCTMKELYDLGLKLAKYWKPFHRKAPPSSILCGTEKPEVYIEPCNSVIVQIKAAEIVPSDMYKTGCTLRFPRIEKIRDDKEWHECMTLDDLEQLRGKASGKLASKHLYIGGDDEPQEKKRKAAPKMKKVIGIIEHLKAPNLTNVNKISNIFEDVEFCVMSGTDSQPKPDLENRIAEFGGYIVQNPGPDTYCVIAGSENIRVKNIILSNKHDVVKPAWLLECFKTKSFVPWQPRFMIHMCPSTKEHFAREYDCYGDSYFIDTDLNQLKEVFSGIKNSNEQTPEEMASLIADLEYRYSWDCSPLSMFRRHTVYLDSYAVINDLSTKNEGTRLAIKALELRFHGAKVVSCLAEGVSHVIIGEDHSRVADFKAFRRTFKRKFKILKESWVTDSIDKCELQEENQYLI
log2 fold change (nilotinib): 0.02 | log2 fold change [1]: -0.072 | log2 fold change (dasatinib): 0.018 | log2 fold change [2]: -0.008 | log2 fold change [3]: -0.026 | log2 fold change (quisinostat): -0.085 | log2 fold change (tipifarnib): 0.038 | log2 fold change [4]: 0.066 | log2 fold change [5]: -0.045 | log2 fold change [6]: -0.005 | log2 fold change [7]: -0.041 | log2 fold change (vorinostat): -0.368 | log2 fold change (silmitasertib): 0.107 | log2 fold change [8]: -0.039 | log2 fold change (entospletinib): 0.062

KIFC1 (UniProt Q9BW19)
log2 fold change (nilotinib): -0.008 | log2 fold change [1]: 0.003 | log2 fold change (dasatinib): -0.031 | log2 fold change [2]: -0.002 | log2 fold change [3]: 0.034 | log2 fold change (quisinostat): -0.055 | log2 fold change (tipifarnib): 0.006 | log2 fold change [4]: 0.001 | log2 fold change [5]: -0.024 | log2 fold change [6]: -0.025 | log2 fold change [7]: 0.02 | log2 fold change (vorinostat): -0.898 (active) | log2 fold change (silmitasertib): 0.03 | log2 fold change [8]: -0.04 | log2 fold change (entospletinib): -0.002

MED28 (UniProt Q9H204)
Chain of UniProt Q9H204 (Q9H204 whole entry, looked up): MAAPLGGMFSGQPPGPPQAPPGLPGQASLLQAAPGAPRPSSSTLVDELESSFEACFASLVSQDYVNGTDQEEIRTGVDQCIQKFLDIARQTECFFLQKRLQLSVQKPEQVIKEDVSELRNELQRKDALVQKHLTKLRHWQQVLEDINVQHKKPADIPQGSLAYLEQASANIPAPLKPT
log2 fold change (nilotinib): 0.053 | log2 fold change [1]: 0.053 | log2 fold change (dasatinib): -0.004 | log2 fold change [2]: 0.053 | log2 fold change [3]: -0.006 | log2 fold change (quisinostat): -0.007 | log2 fold change (tipifarnib): 0.015 | log2 fold change [4]: -0.013 | log2 fold change [5]: -0.005 | log2 fold change [6]: -0.014 | log2 fold change (vorinostat): -0.219 | log2 fold change (silmitasertib): 0.003 | log2 fold change [8]: 0.09

LAS1L (UniProt Q9Y4W2)
log2 fold change (nilotinib): -0.019 | log2 fold change [1]: 0.008 | log2 fold change (dasatinib): 0.025 | log2 fold change [2]: 0.029 | log2 fold change [3]: -0.019 | log2 fold change (quisinostat): -0.083 | log2 fold change (tipifarnib): -0.013 | log2 fold change [4]: 0.033 | log2 fold change [5]: 0.044 | log2 fold change [6]: -0.024 | log2 fold change [7]: -0.008 | log2 fold change (vorinostat): -0.397 (active) | log2 fold change (silmitasertib): 0.01 | log2 fold change [8]: -0.018 | log2 fold change (entospletinib): -0.075

MOSPD2 (UniProt Q8NHP6)
log2 fold change (nilotinib): 0.054 | log2 fold change [1]: -0.146 | log2 fold change (dasatinib): 0.006 | log2 fold change [2]: -0.009 | log2 fold change [3]: 0.015 | log2 fold change (quisinostat): -0.096 | log2 fold change (tipifarnib): 0.089 | log2 fold change [4]: -0.034 | log2 fold change [5]: -0.043 | log2 fold change [6]: -0.026 | log2 fold change [7]: -0.364 (active) | log2 fold change (vorinostat): 0.039 | log2 fold change (silmitasertib): 0.071 | log2 fold change [8]: -0.02 | log2 fold change (entospletinib): -0.074

KIF14 (UniProt Q15058)
Chain of UniProt Q15058 (Q15058 whole entry, looked up): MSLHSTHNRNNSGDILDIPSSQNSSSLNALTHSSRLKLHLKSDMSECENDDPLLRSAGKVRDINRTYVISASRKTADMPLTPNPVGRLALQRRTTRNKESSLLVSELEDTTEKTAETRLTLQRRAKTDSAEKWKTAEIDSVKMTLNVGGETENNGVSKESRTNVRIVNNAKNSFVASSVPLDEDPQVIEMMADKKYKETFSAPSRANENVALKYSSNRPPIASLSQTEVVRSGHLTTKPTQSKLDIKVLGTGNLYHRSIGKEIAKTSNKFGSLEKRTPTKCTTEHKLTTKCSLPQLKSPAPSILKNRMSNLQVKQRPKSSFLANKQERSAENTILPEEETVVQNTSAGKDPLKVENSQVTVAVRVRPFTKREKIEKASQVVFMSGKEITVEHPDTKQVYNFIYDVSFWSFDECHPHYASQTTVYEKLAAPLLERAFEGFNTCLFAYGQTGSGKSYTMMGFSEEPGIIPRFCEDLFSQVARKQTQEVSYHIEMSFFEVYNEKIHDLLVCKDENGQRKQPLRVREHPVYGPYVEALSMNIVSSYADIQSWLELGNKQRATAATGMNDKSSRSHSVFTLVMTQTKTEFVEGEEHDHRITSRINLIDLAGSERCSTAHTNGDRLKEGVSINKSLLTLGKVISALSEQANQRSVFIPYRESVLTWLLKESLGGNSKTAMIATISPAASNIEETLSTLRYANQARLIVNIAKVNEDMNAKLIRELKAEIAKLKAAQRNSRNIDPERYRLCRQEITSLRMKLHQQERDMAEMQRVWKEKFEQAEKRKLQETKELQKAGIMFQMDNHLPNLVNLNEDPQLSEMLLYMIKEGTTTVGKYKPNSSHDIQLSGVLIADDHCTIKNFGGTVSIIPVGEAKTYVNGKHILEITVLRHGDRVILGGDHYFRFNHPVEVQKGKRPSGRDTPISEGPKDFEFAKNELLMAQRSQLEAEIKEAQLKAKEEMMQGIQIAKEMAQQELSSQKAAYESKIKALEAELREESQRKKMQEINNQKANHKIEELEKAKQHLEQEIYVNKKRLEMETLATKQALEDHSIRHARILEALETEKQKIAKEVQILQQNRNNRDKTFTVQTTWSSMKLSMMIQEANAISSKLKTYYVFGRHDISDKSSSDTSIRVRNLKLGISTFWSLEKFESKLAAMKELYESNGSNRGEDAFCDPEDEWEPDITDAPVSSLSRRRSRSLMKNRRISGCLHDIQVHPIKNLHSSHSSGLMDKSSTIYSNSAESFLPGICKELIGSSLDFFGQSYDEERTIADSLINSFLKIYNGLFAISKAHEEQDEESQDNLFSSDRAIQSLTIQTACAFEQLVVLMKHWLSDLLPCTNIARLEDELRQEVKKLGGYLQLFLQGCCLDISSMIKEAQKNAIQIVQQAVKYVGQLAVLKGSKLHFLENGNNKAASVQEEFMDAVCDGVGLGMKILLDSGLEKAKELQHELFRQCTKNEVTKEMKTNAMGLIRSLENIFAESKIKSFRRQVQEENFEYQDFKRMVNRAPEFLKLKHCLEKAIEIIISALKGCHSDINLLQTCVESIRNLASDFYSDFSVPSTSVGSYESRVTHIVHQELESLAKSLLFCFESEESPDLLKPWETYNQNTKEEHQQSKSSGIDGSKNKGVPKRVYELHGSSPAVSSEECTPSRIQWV
log2 fold change (nilotinib): 0.003 | log2 fold change [1]: 0.042 | log2 fold change (dasatinib): -0.035 | log2 fold change [2]: 0.033 | log2 fold change [3]: 0.007 | log2 fold change (quisinostat): -0.139 | log2 fold change (tipifarnib): -0.046 | log2 fold change [4]: 0 | log2 fold change [5]: 0.001 | log2 fold change [6]: -0.024 | log2 fold change [7]: 0.082 | log2 fold change (vorinostat): -0.286 (active) | log2 fold change (silmitasertib): -0.016 | log2 fold change [8]: -0.019 | log2 fold change (entospletinib): -0.055

METTL21A (UniProt Q8WXB1)
Chain of UniProt Q8WXB1 (Q8WXB1 whole entry, looked up): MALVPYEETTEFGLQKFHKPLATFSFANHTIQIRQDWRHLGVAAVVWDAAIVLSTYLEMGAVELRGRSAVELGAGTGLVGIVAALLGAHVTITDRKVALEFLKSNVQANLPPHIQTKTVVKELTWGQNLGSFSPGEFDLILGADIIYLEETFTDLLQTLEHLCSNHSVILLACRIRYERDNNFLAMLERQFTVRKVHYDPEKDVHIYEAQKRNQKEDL
log2 fold change (nilotinib): 0.017 | log2 fold change [1]: 0.055 | log2 fold change (dasatinib): 0.023 | log2 fold change [2]: 0.026 | log2 fold change [3]: -0.064 | log2 fold change (quisinostat): -0.069 | log2 fold change (tipifarnib): -0.005 | log2 fold change [4]: -0.001 | log2 fold change [5]: -0.007 | log2 fold change [6]: 0.003 | log2 fold change (vorinostat): 0.07 | log2 fold change (silmitasertib): -0.016 | log2 fold change [8]: -0.013

LARS2 (UniProt Q15031)
log2 fold change (nilotinib): -0.002 | log2 fold change [1]: 0.048 | log2 fold change (dasatinib): -0.075 | log2 fold change [2]: -0.008 | log2 fold change [3]: 0.065 | log2 fold change (quisinostat): 0.028 | log2 fold change (tipifarnib): -0.085 | log2 fold change [4]: 0.089 | log2 fold change [5]: 0.044 | log2 fold change [6]: -0.036 | log2 fold change [7]: -0.062 | log2 fold change (vorinostat): -0.229 | log2 fold change (silmitasertib): 0.054 | log2 fold change [8]: -0.083 | log2 fold change (entospletinib): 0.036

MAP4K4 isoform 3 (UniProt O95819)
Chain of UniProt O95819 (O95819 whole entry, looked up): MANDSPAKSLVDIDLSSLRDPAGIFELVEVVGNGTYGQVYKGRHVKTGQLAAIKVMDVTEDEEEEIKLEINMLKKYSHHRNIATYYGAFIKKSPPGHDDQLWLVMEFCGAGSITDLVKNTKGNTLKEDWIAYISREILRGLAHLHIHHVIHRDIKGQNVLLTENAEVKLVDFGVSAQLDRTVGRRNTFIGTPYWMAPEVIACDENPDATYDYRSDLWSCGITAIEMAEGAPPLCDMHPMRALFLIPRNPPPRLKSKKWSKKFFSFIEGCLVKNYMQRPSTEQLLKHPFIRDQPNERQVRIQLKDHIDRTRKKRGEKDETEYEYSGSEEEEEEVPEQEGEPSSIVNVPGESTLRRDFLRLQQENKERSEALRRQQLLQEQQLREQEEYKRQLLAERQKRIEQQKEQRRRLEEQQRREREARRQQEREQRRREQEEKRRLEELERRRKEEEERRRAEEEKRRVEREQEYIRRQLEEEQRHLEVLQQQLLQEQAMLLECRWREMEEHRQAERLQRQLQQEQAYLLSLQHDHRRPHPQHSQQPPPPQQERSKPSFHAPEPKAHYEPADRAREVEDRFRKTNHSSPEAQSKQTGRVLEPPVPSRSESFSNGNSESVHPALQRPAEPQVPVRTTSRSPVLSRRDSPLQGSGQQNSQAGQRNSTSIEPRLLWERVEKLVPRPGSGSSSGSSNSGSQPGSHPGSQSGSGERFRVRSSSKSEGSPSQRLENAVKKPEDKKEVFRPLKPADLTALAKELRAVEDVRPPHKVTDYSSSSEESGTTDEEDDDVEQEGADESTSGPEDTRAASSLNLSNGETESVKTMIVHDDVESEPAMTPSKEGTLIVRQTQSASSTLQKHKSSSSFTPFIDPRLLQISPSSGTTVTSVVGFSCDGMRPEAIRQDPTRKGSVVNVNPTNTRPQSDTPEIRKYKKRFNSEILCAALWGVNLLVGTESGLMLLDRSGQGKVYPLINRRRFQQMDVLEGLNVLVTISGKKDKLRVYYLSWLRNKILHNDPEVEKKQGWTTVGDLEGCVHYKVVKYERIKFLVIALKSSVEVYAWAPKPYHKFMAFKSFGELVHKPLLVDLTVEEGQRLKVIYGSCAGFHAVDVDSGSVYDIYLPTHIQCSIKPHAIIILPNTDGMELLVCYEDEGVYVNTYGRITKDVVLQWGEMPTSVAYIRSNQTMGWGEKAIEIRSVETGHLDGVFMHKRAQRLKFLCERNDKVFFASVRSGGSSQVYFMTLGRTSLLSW
log2 fold change (nilotinib): -0.108 | log2 fold change [1]: 0.03 | log2 fold change (dasatinib): -0.103 | log2 fold change [2]: 0.002 | log2 fold change [3]: 0.006 | log2 fold change (quisinostat): -0.103 | log2 fold change (tipifarnib): 0.038 | log2 fold change [4]: 0.27 (active) | log2 fold change [5]: 0.02 | log2 fold change [6]: -0.032 | log2 fold change [7]: 0.041 | log2 fold change (vorinostat): -0.145 | log2 fold change (silmitasertib): 0.045 | log2 fold change (entospletinib): 0.178

LETM1 (UniProt O95202)
Chain of UniProt O95202 (O95202 whole entry, looked up): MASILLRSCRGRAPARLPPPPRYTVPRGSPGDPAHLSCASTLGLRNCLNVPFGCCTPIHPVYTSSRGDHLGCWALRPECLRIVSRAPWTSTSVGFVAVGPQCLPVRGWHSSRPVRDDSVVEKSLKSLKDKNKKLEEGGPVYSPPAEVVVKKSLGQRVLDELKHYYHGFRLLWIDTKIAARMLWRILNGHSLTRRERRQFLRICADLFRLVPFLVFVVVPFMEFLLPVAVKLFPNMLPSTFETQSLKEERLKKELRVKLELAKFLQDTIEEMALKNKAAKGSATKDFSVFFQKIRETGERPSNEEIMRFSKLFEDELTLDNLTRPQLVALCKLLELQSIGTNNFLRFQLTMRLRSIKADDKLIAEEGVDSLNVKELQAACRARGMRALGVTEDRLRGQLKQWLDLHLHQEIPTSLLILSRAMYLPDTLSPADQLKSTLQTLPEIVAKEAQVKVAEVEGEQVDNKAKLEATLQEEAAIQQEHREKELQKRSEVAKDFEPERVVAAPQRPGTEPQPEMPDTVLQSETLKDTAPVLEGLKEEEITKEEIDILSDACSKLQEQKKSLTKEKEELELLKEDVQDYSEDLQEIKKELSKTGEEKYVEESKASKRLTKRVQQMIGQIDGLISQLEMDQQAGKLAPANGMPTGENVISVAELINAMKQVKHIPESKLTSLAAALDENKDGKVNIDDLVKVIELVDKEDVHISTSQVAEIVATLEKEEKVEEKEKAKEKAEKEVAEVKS
log2 fold change (nilotinib): 0.038 | log2 fold change [1]: -0.021 | log2 fold change (dasatinib): -0.008 | log2 fold change [2]: 0.048 | log2 fold change [3]: 0.007 | log2 fold change (quisinostat): 0.043 | log2 fold change (tipifarnib): 0.008 | log2 fold change [4]: -0.012 | log2 fold change [5]: -0.011 | log2 fold change [6]: -0.024 | log2 fold change [7]: -0.041 | log2 fold change (vorinostat): 0.084 | log2 fold change (silmitasertib): -0.021 | log2 fold change [8]: -0.006 | log2 fold change (entospletinib): 0.009
